# Experiments:
# Experiment in all cases: PBM binding z-score (relative to random genomic background probes); higher = stronger binding; sequences stand for … in GC…GCGATTGACAGCGTAGAATGAAGG
# [1] = tested on: PPARg:RXRa DBDmut IVT, anti-RXR (DBD mutation: RXRa K156A/R161A, NR concentration 270 nM, RXRa partner concentration 90 nM)
# Procedure, shortened: (§1)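 The probes on custom Agilent 4×180K protein-binding microarrays were double-stranded, with 34-nt variable regions bearing direct-repeat seeds, single-nucleotide variants, half-site ablations and random human genomic background sequences. Incubation lasted 1 h with ligand-free nuclear receptor dimers in PBS pH 7.4, 2% milk, 0.02% Triton X-100, 1 mM DTT, 0.2 mg/mL BSA and 0.4 mg/ml salmon testes DNA. Antibodies against each partner (one per run) detected bound dimers, and fluorescence scans were regression-normalized. Binding z-scores take the random background probes as reference.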
# [2] = tested on: PPARg:RXRa IVT, anti-PPARg (NR concentration 270 nM, RXRa partner concentration 90 nM)
# Procedure, shortened: as §1
# [3] = tested on: PPARg DBDmut:RXRa IVT, anti-PPARg (DBD mutation: PPARg1 K132A/R137A, NR concentration 270 nM, RXRa partner concentration 90 nM)
# Procedure, shortened: as §1
# [4] = tested on: PPARg DBDmut IVT, anti-PPARg (DBD mutation: PPARg1 K132A/R137A, NR concentration 270 nM)
# Procedure, shortened: as §1
# [5] = tested on: PPARg homodimer (NR concentration 180 nM)
# Procedure, shortened: as §1
# [6] = tested on: PXR:RXRa (NR concentration 270 nM, RXRa partner concentration 90 nM)
# Procedure, shortened: as §1
# [7] = tested on: PXR homodimer (NR concentration 270 nM)
# Procedure, shortened: as §1
# [8] = tested on: RARa:RXR (NR concentration 270 nM, RXRa partner concentration 90 nM)
# Procedure, shortened: as §1
# [9] = tested on: RARa homodimer (NR concentration 270 nM)
# Procedure, shortened: as §1
# [10] = tested on: RARb:RXRa (NR concentration 270 nM, RXRa partner concentration 90 nM)
# Procedure, shortened: as §1
Sequence,PBM binding z-score [1],PBM binding z-score [2],PBM binding z-score [3],PBM binding z-score [4],PBM binding z-score [5],PBM binding z-score [6],PBM binding z-score [7],PBM binding z-score [8],PBM binding z-score [9],PBM binding z-score [10]
TCTCCTAGGTCAACGATGGTCAGCTAATCTGCTA,4.1,4.22,0.539,1.02,2.22,2.36,-0.309,2.66,0.663,4.28
CAAATTAGGTCAAAGGTCAAAGTCGAGCCAACCA,8.74,8.96,4.97,4,6.21,7.1,2.26,8.95,3.73,5.94
CAAACTAGGTCACGAAAAGTCAAAGTCGAATGAC,8,9.2,4.41,4.13,2.52,2.27,0.426,3.44,0.939,4.58
TCTTGTAGATCATTAGAGGTTAAGAAAGTGCGCT,1.84,1.01,0.756,0.793,0.628,3.16,0.436,1.89,0.575,1.01
ATCTCTAGGTAAAAGTTCAGCGAATCCCGAGGAT,2.55,4.3,1.19,1.67,2.4,2.46,1.54,2.48,0.715,2.93
ACTATTAGTTAACTTAGGGCAACCGATACGACGC,0.0765,0.837,0.677,1.02,0.328,0.418,0.13,0.582,0.421,0.959
CGAAATAGGTCAAGGACAGTGAATCTCCGCACGC,7.8,7.31,2.5,0.573,3.31,2.69,0.113,3.82,1.59,4.51
CCTACTGAGCCATCAGGTCATTGATATCAACGTT,1.16,1.31,0.489,-0.632,2.1,2.1,1.55,2.21,1.53,1.81
CCTTCCGGGTCACTCCAGGTTATAGCATCGGAGT,3.76,4.8,0.383,-0.795,1.88,4.83,0.335,3.65,0.518,3.77
TCTAGCTGGCCAGAGGGTCACTCAAGAGGTACGG,0.731,-0.216,-1.57,-1.05,0.244,1.38,-0.401,1.83,-0.851,1.73
CCTAGCAGGACAGGGTCACTCAAGCATTTCGCTT,0.172,1.08,-2.12,-1.5,1.08,2.84,0.281,3.62,0.381,2.57
CCGACTGGGGCAGAAAGGTTACTATACCATCCGG,2.21,1.68,-0.665,-1.26,0.373,0.533,-0.207,1.18,-0.156,1.53

# Source: the supplement of paper PMC6555819
